The nature of assay [1]: qHTS for identification of novel therapeutic agents for treatment of microphthalmiaassociated transcription factor (MiT) renal cell carcinoma (RCC) (AID 1963991; calls by dose curve). The note with it: CellTiter-Glo, 48 h; for z-score: stronger effect = lower value; for Potency: active = Z-AUC below -0.8 in all three lines. In short, it runs like this:
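Three TFE3-fusion RCC cell lines (UOK109, UOK124, UOK145), 500 cells/well, were exposed to the 1912-compound MIPE 4.0 library for 48 hours at 37 C. Viability was read by CellTiter-Glo luminescence, normalised to DMSO (100%) and empty wells (0%), with 11-concentration curve fits.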

A short description of assay [2]: qHTS drug screen for cell cycle checkpoint inhibitors in PARPi-resistant BRCA-mutant ovarian cancer cell lines. (AID 1963452; calls by dose curve). The note with it: PEO1/OlaR viability, CellTiter-Glo luminescence, 96 h; for Z-AUC: stronger effect = lower value. The method, boiled down:
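PEO1, PEO4 and PEO1/OlaR ovarian cancer cells, 600 per well, exposed 96 h at 37C to a dilution series. Viability read by CellTiter-Glo luminescence, normalized to DMSO and empty wells; activity summarized as Z-AUC.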
For orientation: qHTS replaces the single test concentration by a dilution series.

A short description of assay [3]: qHTS profiling for inhibitors of Plasmodium falciparum proliferation (AID 504749). Also: nearly all actives have a fitted effect of over 60% in size.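 As to activity, negative = inhibition: 0% = DMSO vehicle and full inhibition = artemisinin control.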 The conditions noted are these: P. falciparum in erythrocytes, SYBR Green DNA, 72 h. In short, it runs like this: (§1)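 SYBR Green fluorescence of parasite DNA, read after lysis and overnight dark incubation, measured growth over 72 h in erythrocyte culture at 0.3% parasitemia and 2.5% hematocrit. Data normalised to DMSO and 0.29 uM artemisinin, with plate-drift correction.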

A further assay has as its system 7G8. The assay is described as above. The note with it: P. falciparum in erythrocytes, SYBR Green DNA, 72 h; series mostly up to 28.7 µM. The method, boiled down: as §1
A further assay has as its system AS120. The assay is described as above. The conditions noted are these: P. falciparum in erythrocytes, SYBR Green DNA, 72 h; series mostly up to 28.7 µM. The method, boiled down:
as §1

A further assay deals with ATS189. Described as above. The conditions noted are these: P. falciparum in erythrocytes, SYBR Green DNA, 72 h; series mostly up to 28.7 µM. The method, boiled down: as §1
The next assay has as its system 3D7. The assay is described as above. The conditions noted are these: P. falciparum in erythrocytes, SYBR Green DNA, 72 h; series mostly up to 28.7 µM. In short, it runs like this:
as §1

The next assay relates to AA1029. The assay is described as above. The conditions noted are these: P. falciparum in erythrocytes, SYBR Green DNA, 72 h; series mostly up to 28.7 µM. The method, boiled down:
as §1

The test system of a further assay is ATS95. The assay is described as above. The conditions noted are these: P. falciparum in erythrocytes, SYBR Green DNA, 72 h; series mostly up to 28.7 µM. In short, it runs like this:
as §1

A further assay has as its system C2A. The description is as above. The conditions noted are these: P. falciparum in erythrocytes, SYBR Green DNA, 72 h; series mostly up to 28.7 µM. In short, it runs like this: as §1
[4] abbreviates: TFE3-RCC UOK109 viability, measured here: UOK109 Z-AUC.
[5] abbreviates: TFE3-RCC viability, measured here: UOK124 Z-AUC.
[6] abbreviates: TFE3-RCC viability, measured here: UOK145 Z-AUC.
The mark [7] stands for this setting: measured here: PEO1 parental Z-AUC.
The mark [8] stands for this setting: at 28.7 µM (top of the series), parasite line A.
Setting [9] is: at 28.7 µM (top of the series), parasite line B.
[10] abbreviates: at 12.8 µM (top of the series), parasite line B.

Inconclusive results are not listed. The source made the active and inactive calls. Unless noted, calls follow the shape of the dose curve; as a rule, active = well fitted inhibition curve with a large enough effect; inconclusive = small, poorly fitted or top-dose-only effect; inactive = flat fitted curve, though single readings scatter.
Potency is read from the fitted curve at half-maximal effect.

`C[C@H]1[C@H](NC(=O)C(=NOC(C)(C)C(=O)O)c2csc(N)n2)C(=O)N1S(=O)(=O)O`: the z-score in assay [1] (setting [4]) was found to be 1.25; in assay [1] (setting [5]), 0.648; in assay [1] (setting [6]), 1.65.
For the compound `O=C(NC1CCOCC1)c1ccc(-c2cc(-c3cn[nH]c3-c3ccccn3)ccn2)cc1`, the Z-AUC in assay [2] is 0.761 (inactive); in [2] (setting [7]), 0.819; in assay [2] (measured here: PEO4 Z-AUC) it was 0.929. Moreover, the z-score in assay [1] (setting [4]) stood at 0.905; in [1] (setting [5]), 1.11; in [1] (setting [6]) it was 0.561.
`CC1=C(/C=C/C(C)=C/C=C/C(C)=C/C(=O)Nc2ccc(O)cc2)C(C)(C)CCC1`: the Z-AUC in assay [2] was 0.685 (inactive); in assay [2] (setting [7]), 0.437; in assay [2] (measured here: PEO4 Z-AUC), 0.121. Also, the Potency in assay [3] (parasite line A) was 11.2 µM (active); in [3] (parasite line B), 10 µM (active); in the assay on 7G8 it was 8.91 µM (active); in the assay with AS120, 10 µM (active); with ATS189 it was 7.94 µM (active).
Consider `CCCCCN(C)CCC(O)(P(=O)(O)O)P(=O)(O)O`, for which the Z-AUC was 0.387 (inactive) in [2], 1.32 in assay [2] (setting [7]) and 1.05 in assay [2] (measured here: PEO4 Z-AUC). In addition, the z-score worked out at 0.34 in assay [1] (setting [4]), 0.128 in assay [1] (setting [5]) and 0.245 in assay [1] (setting [6]). In addition, the activity, negative = inhibition in assay [3] (setting [8]) was 13.8% (inactive); in [3] (setting [9]) it was 15.2% (inactive). The compound was called inactive in the assay with 3D7, in the assay with AA1029, in the assay on ATS95 and in the assay with C2A. Moreover, the Potency entry in the assay with 7G8, in the assay with AS120 and in the assay on ATS189 was “inactive” in each case.
Take `CC/C(=C(\c1ccccc1)c1ccc(OCCN(C)C)cc1)c1ccccc1`: the Z-AUC in assay [2] was -0.344 (inactive); in assay [2] (setting [7]), -0.716; in [2] (measured here: PEO4 Z-AUC) it was -0.672. In the assay with 7G8, the Potency was 12.6 µM (active).
In the case of `COc1cc(N2CCC(N3CCN(C)CC3)CC2)ccc1Nc1ncc(Cl)c(Nc2ccccc2S(=O)(=O)C(C)C)n1`, the Z-AUC is -0.172 (inactive) in assay [2], -0.594 in assay [2] (setting [7]) and -0.618 in assay [2] (measured here: PEO4 Z-AUC). For the same compound, the Potency in [1] (TFE3-RCC UOK109 viability) was 14.8 µM (active). In addition, the z-score in assay [1] (setting [4]) is -1.55; in [1] (setting [5]) it was -1.62; in assay [1] (setting [6]) it was -1.41.
With `CN1[C@@H]2CCC[C@@H]1CC(NC(=O)c1nn(C)c3ccccc13)C2` (stereo partly specified), the Z-AUC in [2] was -0.105 (inactive); in [2] (setting [7]) it was -0.292; in assay [2] (measured here: PEO4 Z-AUC) it was 0.149. Moreover, the z-score was 0.506 in assay [1] (setting [4]), 0.637 in assay [1] (setting [5]) and 0.0896 in [1] (setting [6]).
Take `O=C(O)c1c(Cl)c(Cl)c(Cl)c(Cl)c1-c1c2cc(I)c(=O)c(I)c-2oc2c(I)c(O)c(I)cc12`: the values for the Z-AUC in [2], in assay [2] (setting [7]) and in assay [2] (measured here: PEO4 Z-AUC) were 0.15 (inactive), 0.353 and 0.104, respectively. The activity, negative = inhibition in [3] (setting [8]) is 1.68% (inactive); in assay [3] (setting [9]) it was 2.35% (inactive). Moreover, the compound was called inactive in the assay with 3D7, in the assay with AA1029, in the assay on ATS95 and with C2A. The Potency entry in the assay with 7G8, with AS120 and in the assay with ATS189 was “inactive” in each case.
In the case of `COc1ccc(Cc2ccc(NC(N)=O)cc2)cc1-c1cccc(Cl)c1`, the results for the Z-AUC in assay [2], in assay [2] (setting [7]) and in assay [2] (measured here: PEO4 Z-AUC) were 0.65 (inactive), -0.098 and 0.315, respectively. In addition, the z-score in assay [1] (setting [4]) was found to be 0.762; in assay [1] (setting [5]), 0.853; in [1] (setting [6]) it was 0.582.
Consider `COc1cc2nc(-c3ccc(N4CCN(C)CC4)cc3)nc(NCCN3CCOCC3)c2cc1OC`, for which the Z-AUC in [2] was -0.0476 (inactive); in [2] (setting [7]), -0.00961; in [2] (measured here: PEO4 Z-AUC), -0.573. The Potency in assay [1] (TFE3-RCC UOK109 viability) is 1.18 µM (active). Besides, the z-score in assay [1] (setting [4]) is -1.15; in assay [1] (setting [5]) it was -1.85; in [1] (setting [6]), -1.4.
As to `OC[C@H]1O[C@@H](Oc2cc(O)cc(C=Cc3ccc(O)cc3)c2)[C@H](O)[C@@H](O)[C@H]1O`, the z-score stood at 0.664 in assay [1] (setting [4]), 0.547 in assay [1] (setting [5]) and 1.48 in [1] (setting [6]).
Consider `COc1ncc(-c2ccc3nccc(-c4ccnnc4)c3c2)cc1NS(=O)(=O)c1ccc(F)cc1F`, for which the values for the Potency in [2] and in assay [1] (TFE3-RCC UOK109 viability) were 0.174 µM (active) and 33.2 µM (active), respectively. Also, the values for the Z-AUC in [2] (setting [7]) and in assay [2] (measured here: PEO4 Z-AUC) were -2.06 and -1.99, respectively. For the same compound, the figures for the z-score in assay [1] (setting [4]), in assay [1] (setting [5]) and in [1] (setting [6]) were -3.1, -1.24 and -3.12, respectively.
Consider `C[C@]12CC[C@@H]3c4ccc(O)cc4C[C@@H](CCCCCCCCCS(=O)CCCC(F)(F)C(F)(F)F)[C@H]3[C@H]1CC[C@H]2O` (stereo partly specified), for which the figures for the Z-AUC in assay [2], in [2] (setting [7]) and in assay [2] (measured here: PEO4 Z-AUC) were -0.724 (inactive), -0.171 and -1.07, respectively. Also, the results for the z-score in assay [1] (setting [4]), in [1] (setting [5]) and in assay [1] (setting [6]) were 1.23, 0.607 and 0.767, respectively.
On to `COc1ccc(-c2nc(N3CCOCC3)c3sc(CN(C)c4ncc(C(=O)NO)cn4)cc3n2)cn1`, for which the Potency in assay [2] is 0.0616 µM (active); in assay [1] (TFE3-RCC UOK109 viability) it was 0.0264 µM (active). For the same compound, the Z-AUC in [2] (setting [7]) is -1.63; in assay [2] (measured here: PEO4 Z-AUC) it was -1.69. Also, the z-score in assay [1] (setting [4]) is -3.18; in [1] (setting [5]), -4.67; in assay [1] (setting [6]), -3.65.
With `O=C(O)C(O)Cc1ccc(O)c(O)c1` (stereo unspecified), the Z-AUC in [2] is 0.82 (inactive); in assay [2] (setting [7]) it was 1.05; in [2] (measured here: PEO4 Z-AUC), 0.735. Moreover, the results for the z-score in [1] (setting [4]), in assay [1] (setting [5]) and in assay [1] (setting [6]) were 0.888, 1.07 and 1.23, respectively.
As to `CO[C@H]1C=CC=C(C)C(=O)NC2=CC(=O)C(NCCN(C)C)=C(C[C@@H](C)C[C@H](OC)[C@@H](O)[C@@H](C)C=C(C)[C@@H]1OC(N)=O)C2=O`, in assay [1] (TFE3-RCC UOK109 viability), the Potency was 2.64 µM (active).
Regarding `CC(=O)CCCCn1c(=O)c2c(ncn2C)n(C)c1=O`, the activity, negative = inhibition in [3] (setting [10]) was 2.9% (inactive).
Turning to `CCN(CC)C(=O)c1ccc(O)c(OC)c1`, the activity, negative = inhibition in assay [3] (setting [10]) is 6.5% (inactive).

The record behind these values is PubChem BioAssay (NCATS).
